Measured values from PubChem BioAssay (NCI).
About 79,000 compounds went through this panel and 15% of them were active in at least one assay; those are over-represented in the sample as a whole. Unmarked numbers belong to inactive results. Calls of active or inactive are those of the source. No stated cut-off is given here; in the data, active means growth inhibition above about 70%; inactive means the rest.

What was measured:
[1] = NCI Yeast Anticancer Drug Screen. Data for the rad50 strain (AID 155);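 further: 0% = growth of vehicle-only cultures of the same strain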; conditions: S. cerevisiae rad50 strain growth inhibition; at 50.0 µM; hits give high values
How it was run: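 Yeast carrying a defined DNA repair defect were exposed to test compounds, and growth was compared with vehicle-treated controls to give percent inhibition.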

[2] = NCI Yeast Anticancer Drug Screen. Data for the mec2-1 strain (AID 157); conditions: S. cerevisiae mec2-1 strain, at 50.0 µM, hits give high values
How it was run: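 Yeast mec2-1 mutant treated with compound. Readout: growth inhibition vs vehicle controls.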

[3] = NCI Yeast Anticancer Drug Screen. Data for the sgs1 mgt1 strain (AID 161);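 further: 0% = growth of cultures given vehicle only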; conditions: S. cerevisiae sgs1 mgt1 strain, at 50.0 µM, hits give high values
How it was run: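 Genetically altered yeast, compound exposure, growth inhibition relative to vehicle.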

[4] = NCI Yeast Anticancer Drug Screen. Data for the cln2 rad14 strain (AID 165);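 further: 0% = growth equal to vehicle treated cultures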; conditions: S. cerevisiae cln2 rad14 strain, at 50.0 µM, hits give high values
How it was run: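 cln2 rad14 yeast strain; compound exposure; growth inhibition read vs vehicle controls.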

[5] = NCI Yeast Anticancer Drug Screen. Data for the bub3 strain (AID 167); conditions: S. cerevisiae bub3 mutant strain, at 50.0 µM, hits give high values
How it was run: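 Compounds were applied to a genetically altered yeast strain carrying a cell-cycle control defect. Growth inhibition was scored against vehicle-treated controls.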

[6] = NCI Yeast Anticancer Drug Screen. Data for the mlh1 rad18 strain (AID 175); conditions: S. cerevisiae mlh1 rad18 strain growth inhibition; at 50.0 µM; hits give high values
How it was run: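 Yeast w/ defined DNA-repair lesions; compound exposure; growth vs vehicle controls → % inhibition.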

SMILES	growth inhibition [1]	growth inhibition [2]	growth inhibition [3]	growth inhibition [4]	growth inhibition [5]	growth inhibition [6]
O=S1(=O)CCCCO1	-6%	1.65%	-10.9%	17.2%	-8.95%	4.4%
O=[N+]([O-])c1cccc(N=Nc2ccc(N(CCCl)CCCl)cc2)c1	-23.4%	0.6%	-2.55%	-27.2%	4.65%	11.6%
[Pd].c1ccc([PH+](CC[PH+](c2ccccc2)c2ccccc2)c2ccccc2)cc1.c1ccc([PH+](CC[PH+](c2ccccc2)c2ccccc2)c2ccccc2)cc1	24.8%	12.8%	59.5%	15.1%	15.7%	24.2%
C[N+]12CCC(c3ccccc3)(CC1)C(O)C2 (stereo unspecified)	-14.6%	-4.75%	2.1%	-5.15%	2.8%	8.1%
S=[As](c1ccc(-c2ccccc2)cc1)(c1ccc(-c2ccccc2)cc1)c1ccc(-c2ccccc2)cc1	-10.7%	-5.55%	-39.5%	-19.6%	-13.6%	-18.2%
Oc1ccccc1C=NCCN=Cc1ccccc1O.[Zn+2]	-29.2%	-2.2%	-25.1%	-53.8%	-7.8%	-17.9%
COc1ccc2c(c1OC(C)=O)C1=CC(=O)CCC13CCNC3C2 (stereo unspecified)	15.8%	6.7%	-13.9%	27.2%	-28.4%	-24.3%
O=Cc1ccccc1O.[Zn+2]	9.25%	6.2%	2.8%	3.6%	0.75%	1.6%
CCOC(OCC)c1ccccc1.[C-]#[O+].[C-]#[O+].[C-]#[O+].[Cr]	25.1%	21.4%	33%	13.9%	32.7%	8.8%
Cc1cc(=O)oc2cc(OC(=O)N(C)C)c(Cl)cc12	-0.5%	-11.3%	17.4%	24.4%	18.2%	10.3%
NC(Cc1ccc(Cl)cc1)c1nn[nH]n1 (stereo unspecified)	-5.5%	1.25%	-4.1%	-22.4%	1.2%	-7.7%
CC(C)N[C@@H]1CCC[C@H]1O	4.5%	-0.1%	-17.1%	11.7%	4.05%	-19.5%
C/C(=N\O)C(CN1CCCCC1)C(c1ccccc1)c1c(O)c2ccccc2oc1=O (stereo unspecified)	17.9%	2.05%	24.6%	28.6%	21.4%	26.9%
CC(Cc1ccc2c(c1)OCO2)NCC(O)c1ccc(O)c(O)c1 (stereo unspecified)	14.6%	-20.2%	18.2%	5%	32.2%	26.6%
CCC(=O)c1ccc(OC)c(OC)c1	7%	-1.3%	-0.15%	-2.85%	15.7%	1.75%
CCCCn1c(C)c(C(=O)OCC)c2cc(OCc3ccc(C(=O)Nn4c(C)ccc4C)cc3)c(Br)cc21	7.1%	-30.7%	-15.5%	-18.6%	-27.4%	-20.1%
CC[C@H]1CN2CCc3cc(OC)c(OC)cc3[C@@H]2C[C@@H]1C[C@H]1NCCc2c1[nH]c1ccc(O)cc21	-16.8%	17.3%	-19.9%	-8.65%	-26.9%	7.7%
CN(C)P1(=O)NCC(C(C)(C)C)CO1 (stereo unspecified)	26.4%	-21.1%	-5.3%	21.6%	-0.1%	-16.8%
CCCC(=O)[O-].CCCC(=O)[O-].N.N.N.N.[Co+3].[O-][Cl+3]([O-])([O-])[O-]	-5.15%	-0.75%	-48%	12.3%	-5.1%	-12.6%
O=C(COc1cccc(Cl)c1)NCc1ccccc1NC(=O)c1ccc(S(=O)(=O)F)cc1	95.2% (active)	84.3% (active)	95.2% (active)	89.9% (active)	90.5% (active)	95.8% (active)
N.N.N.N.N.[Co+3].[I-].[N-]=[N+]=[N-]	-0.25%	32.8%	-25.4%	20.4%	-6.05%	-9.05%

SMILES	growth inhibition [1]	growth inhibition [2]	growth inhibition [3]	growth inhibition [4]	growth inhibition [5]	growth inhibition [6]
CC(=O)CP(=O)(O)O	23.3%	-11.6%	-0.15%	-55.9%	10.1%	-6.35%
Cc1ccc2c3c(c(=O)oc2c1)[C@H](C)C[C@@](C)(CO)O3	-8.35%	1.9%	9.8%	-5.4%	3.7%	-7.35%
CCOC(=O)c1ccccc1C(=O)OCC	6.25%	-2.65%	-9.6%	6.1%	-0.05%	10.9%
CCNC(=O)N1CC2CCC(C1)N2C	-1.15%	7.85%	6.45%	-39.1%	-18.8%	8.45%
CCCCCC(=O)c1c(O)cc2c(c1O)C(=O)c1c(O)cc(O)cc1C2=O	10.2%	2.25%	6.1%	10.3%	8.35%	-5.7%
O=S1(=O)OCCOS(=O)(=O)C1(Cl)Cl	-32.6%	-41.5%	-18%	-11.4%	-31.6%	-8.65%
Cc1cc(S(=O)(=O)F)ccc1O	-3%	-6.2%	-16.5%	-42.8%	-2.6%	-1.3%
NCCCN1CCN(c2ccccc2)CC1	-0.45%	-30.2%	-12.6%	26%	-28.6%	-39.5%
COc1ccc2c(c1O)-c1cc(O)cc3c1C(C2)N(CCCl)CC3 (stereo unspecified)	63.4%	29.1%	64.6%	15.8%	-10.3%	48.7%
O=C1NC(=O)C(=Cc2ccccn2)C(=O)N1	-0.95%	-25%	-0.45%	18.6%	-6.4%	2.3%
COc1ccc(Oc2cc3c(cc2OC)CCN(C)C3)cc1	15.9%	7.7%	20.1%	-0.6%	-22.9%	-6.6%
CN(C)C1CCNCC1	19.7%	5.2%	17%	4.75%	4.6%	-1.5%
CNc1cccc2ccccc12	-3.3%	-14.1%	-54.5%	-36.5%	-28.6%	-0.35%
CCCOP1(=O)C=C(C)C(Cl)=C(C)C1 (stereo unspecified)	33.5%	-4.6%	20%	-1.45%	-14.7%	34.8%
N#CCc1ccccc1CC#N	20.8%	-0.65%	2.5%	-19.7%	3.9%	18.2%
Nc1ccc([As](=O)(O)O)cc1	27.8%	19.8%	14.9%	11.8%	7.9%	21.3%
COCC(=O)CP(=O)(OC)OC	-20.6%	-19.6%	-11.6%	18.6%	-14.7%	1.35%
O=C1NC(=O)C(O)(C2=C(O)CCC2=O)C(=O)N1	12.8%	-0.3%	4.9%	-25.6%	13.9%	10.4%
Cc1ccc(NC(=O)N(C)N=O)cc1	-3.5%	5.5%	-4.3%	-11.3%	-6.05%	-4.45%
CC(C)C(C)(O)C#N (stereo unspecified)	2.2%	-2.1%	2.6%	-23.4%	2.9%	17.9%
